From the supplement of paper PMC11732987, “Enantioselective OTUD7B fragment discovery through chemoproteomics screening and high-throughput optimisation” (Communications Chemistry, 2025)

Key:
Assay in all cases: log2 ratio of Biotin-Ahx-Ub-VS probe labelling (fragment/DMSO); higher = less target engagement (more negative = stronger competition), active = hit call of the paper (q ≤ 0.05, log2 ratio ≤ -1)
Conditions in all cases: compound concentration: 200 uM; treatment time: 3 h
USP42 = molecular target: T1, USP42 (UniProt Q9H9J4)
T1 sequence (whole entry): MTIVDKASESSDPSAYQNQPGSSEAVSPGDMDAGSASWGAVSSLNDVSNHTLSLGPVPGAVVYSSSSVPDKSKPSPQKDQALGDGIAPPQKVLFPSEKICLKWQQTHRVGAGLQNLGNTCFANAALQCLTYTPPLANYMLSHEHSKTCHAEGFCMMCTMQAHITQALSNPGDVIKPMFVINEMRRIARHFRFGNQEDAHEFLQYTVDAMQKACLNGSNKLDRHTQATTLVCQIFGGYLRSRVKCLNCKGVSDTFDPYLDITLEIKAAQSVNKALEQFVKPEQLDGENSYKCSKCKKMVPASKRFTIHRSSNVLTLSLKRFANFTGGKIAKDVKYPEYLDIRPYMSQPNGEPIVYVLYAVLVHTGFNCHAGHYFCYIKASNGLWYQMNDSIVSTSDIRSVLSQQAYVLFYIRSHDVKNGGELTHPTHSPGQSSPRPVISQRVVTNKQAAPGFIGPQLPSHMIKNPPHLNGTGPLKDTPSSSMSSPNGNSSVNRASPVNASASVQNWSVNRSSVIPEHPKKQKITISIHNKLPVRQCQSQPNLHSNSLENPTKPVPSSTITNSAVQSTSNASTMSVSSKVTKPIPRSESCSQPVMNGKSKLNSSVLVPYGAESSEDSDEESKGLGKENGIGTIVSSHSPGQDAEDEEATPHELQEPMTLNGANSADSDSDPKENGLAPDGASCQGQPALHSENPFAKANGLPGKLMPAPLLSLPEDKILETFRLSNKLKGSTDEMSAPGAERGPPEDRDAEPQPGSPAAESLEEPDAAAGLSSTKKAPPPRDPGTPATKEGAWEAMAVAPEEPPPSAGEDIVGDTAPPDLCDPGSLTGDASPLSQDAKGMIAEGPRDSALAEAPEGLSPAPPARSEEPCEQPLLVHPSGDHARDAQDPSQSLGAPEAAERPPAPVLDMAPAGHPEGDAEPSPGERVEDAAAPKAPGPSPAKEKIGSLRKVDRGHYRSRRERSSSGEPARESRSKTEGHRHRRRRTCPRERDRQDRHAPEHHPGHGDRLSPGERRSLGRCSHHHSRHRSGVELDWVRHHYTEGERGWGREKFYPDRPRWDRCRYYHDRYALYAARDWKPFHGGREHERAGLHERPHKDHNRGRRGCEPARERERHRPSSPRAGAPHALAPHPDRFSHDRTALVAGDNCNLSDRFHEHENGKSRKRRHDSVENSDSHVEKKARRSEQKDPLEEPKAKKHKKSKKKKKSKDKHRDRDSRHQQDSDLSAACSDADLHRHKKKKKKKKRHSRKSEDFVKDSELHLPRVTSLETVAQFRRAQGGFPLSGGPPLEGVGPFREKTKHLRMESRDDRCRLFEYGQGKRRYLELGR
Method in brief: (§1)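 Labelled DUBs were enriched with NeutrAvidin, digested with LysC and trypsin, and run by diaPASEF LC-MS/MS. The labelling used Biotin-Ahx-Ub-VS at 0.5 µM final for 1 h on HEK293T lysate (495 µg per sample) previously treated in triplicate with fragment at 200 µM or vehicle for 3 h. Values are average log2 fragment/vehicle ratios by unpaired t-test on global-median-normalised Spectronaut quantities of proteins with ≥2 unique peptides.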

USP46 = USP46 (UniProt P62068)
Chain of USP46 (P62068 whole entry): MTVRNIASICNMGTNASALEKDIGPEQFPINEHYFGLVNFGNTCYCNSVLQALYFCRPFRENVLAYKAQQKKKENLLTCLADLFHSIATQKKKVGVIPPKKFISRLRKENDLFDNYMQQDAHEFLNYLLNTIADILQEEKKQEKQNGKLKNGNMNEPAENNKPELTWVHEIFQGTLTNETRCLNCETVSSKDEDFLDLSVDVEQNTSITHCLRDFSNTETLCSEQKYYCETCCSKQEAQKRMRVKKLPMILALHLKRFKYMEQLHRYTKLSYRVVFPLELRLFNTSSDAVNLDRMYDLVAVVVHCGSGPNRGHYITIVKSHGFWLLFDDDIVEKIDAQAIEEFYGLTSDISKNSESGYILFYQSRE
Method in brief: as §1

USP47 = molecular target: T2, USP47 (UniProt Q96K76)
T2 sequence (whole entry): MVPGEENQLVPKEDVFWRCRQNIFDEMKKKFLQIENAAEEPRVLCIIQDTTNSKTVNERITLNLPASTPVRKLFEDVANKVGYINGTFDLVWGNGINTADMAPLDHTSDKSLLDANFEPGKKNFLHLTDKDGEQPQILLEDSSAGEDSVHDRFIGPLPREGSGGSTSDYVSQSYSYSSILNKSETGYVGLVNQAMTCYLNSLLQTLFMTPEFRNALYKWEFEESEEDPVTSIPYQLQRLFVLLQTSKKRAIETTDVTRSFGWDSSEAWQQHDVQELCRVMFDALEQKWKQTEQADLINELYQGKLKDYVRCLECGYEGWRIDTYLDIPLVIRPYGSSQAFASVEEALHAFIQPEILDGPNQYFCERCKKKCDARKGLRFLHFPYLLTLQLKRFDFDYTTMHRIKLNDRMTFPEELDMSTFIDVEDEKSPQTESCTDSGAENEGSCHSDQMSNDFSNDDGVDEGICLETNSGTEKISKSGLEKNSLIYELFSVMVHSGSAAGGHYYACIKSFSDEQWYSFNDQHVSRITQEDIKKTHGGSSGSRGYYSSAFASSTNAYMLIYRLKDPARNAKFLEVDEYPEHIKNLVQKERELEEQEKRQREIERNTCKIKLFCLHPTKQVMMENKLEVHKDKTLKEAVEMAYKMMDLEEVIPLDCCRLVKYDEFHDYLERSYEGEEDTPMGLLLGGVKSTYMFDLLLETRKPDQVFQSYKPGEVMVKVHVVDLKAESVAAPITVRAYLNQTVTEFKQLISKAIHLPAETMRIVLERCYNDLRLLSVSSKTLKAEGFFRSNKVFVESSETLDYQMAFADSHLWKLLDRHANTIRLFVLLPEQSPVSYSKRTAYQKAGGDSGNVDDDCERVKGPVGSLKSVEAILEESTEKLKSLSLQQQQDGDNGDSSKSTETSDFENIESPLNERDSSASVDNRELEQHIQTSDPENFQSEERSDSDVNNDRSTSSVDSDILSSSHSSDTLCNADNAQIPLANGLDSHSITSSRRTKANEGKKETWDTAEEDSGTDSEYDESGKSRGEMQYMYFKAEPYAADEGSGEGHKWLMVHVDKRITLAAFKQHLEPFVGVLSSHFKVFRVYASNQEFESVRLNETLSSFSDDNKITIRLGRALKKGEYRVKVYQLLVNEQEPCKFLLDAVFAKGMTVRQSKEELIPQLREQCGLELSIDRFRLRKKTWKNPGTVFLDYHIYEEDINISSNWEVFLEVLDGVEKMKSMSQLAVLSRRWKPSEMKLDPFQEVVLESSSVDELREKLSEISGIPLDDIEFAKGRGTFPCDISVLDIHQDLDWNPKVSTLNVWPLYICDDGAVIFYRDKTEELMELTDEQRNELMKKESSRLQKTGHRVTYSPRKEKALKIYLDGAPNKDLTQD
Method in brief: as §1

USP48 = molecular target: T3, USP48 (UniProt Q86UV5)
T3 sequence (whole entry): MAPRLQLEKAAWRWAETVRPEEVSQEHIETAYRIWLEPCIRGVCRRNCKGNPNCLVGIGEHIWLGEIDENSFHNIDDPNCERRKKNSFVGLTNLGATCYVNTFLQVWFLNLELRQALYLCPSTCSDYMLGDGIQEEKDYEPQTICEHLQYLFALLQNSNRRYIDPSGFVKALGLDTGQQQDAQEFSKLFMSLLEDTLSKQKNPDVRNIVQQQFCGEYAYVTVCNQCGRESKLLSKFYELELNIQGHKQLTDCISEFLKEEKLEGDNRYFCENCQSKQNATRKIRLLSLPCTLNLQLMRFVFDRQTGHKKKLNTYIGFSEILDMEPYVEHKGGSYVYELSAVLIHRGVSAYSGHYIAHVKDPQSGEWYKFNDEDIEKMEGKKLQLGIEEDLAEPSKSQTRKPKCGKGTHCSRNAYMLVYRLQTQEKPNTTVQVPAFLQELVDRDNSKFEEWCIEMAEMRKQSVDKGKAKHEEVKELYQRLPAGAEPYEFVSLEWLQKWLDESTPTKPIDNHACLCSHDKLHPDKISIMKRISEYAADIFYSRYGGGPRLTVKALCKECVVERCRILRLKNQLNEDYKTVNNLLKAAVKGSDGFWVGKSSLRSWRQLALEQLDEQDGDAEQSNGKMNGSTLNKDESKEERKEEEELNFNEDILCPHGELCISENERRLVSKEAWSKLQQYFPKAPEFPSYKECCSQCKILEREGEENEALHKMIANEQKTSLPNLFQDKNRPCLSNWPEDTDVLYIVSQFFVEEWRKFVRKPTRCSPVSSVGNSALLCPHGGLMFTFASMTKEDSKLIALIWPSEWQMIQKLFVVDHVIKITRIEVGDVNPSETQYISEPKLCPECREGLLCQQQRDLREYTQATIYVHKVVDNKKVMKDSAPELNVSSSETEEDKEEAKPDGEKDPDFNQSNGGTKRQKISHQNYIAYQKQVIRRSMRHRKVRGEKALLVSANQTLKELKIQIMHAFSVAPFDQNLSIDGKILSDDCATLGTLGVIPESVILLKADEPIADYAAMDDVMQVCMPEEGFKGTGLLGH
Method in brief: as §1

USP5 = molecular target: T4, USP5 (UniProt P45974)
T4 sequence (whole entry): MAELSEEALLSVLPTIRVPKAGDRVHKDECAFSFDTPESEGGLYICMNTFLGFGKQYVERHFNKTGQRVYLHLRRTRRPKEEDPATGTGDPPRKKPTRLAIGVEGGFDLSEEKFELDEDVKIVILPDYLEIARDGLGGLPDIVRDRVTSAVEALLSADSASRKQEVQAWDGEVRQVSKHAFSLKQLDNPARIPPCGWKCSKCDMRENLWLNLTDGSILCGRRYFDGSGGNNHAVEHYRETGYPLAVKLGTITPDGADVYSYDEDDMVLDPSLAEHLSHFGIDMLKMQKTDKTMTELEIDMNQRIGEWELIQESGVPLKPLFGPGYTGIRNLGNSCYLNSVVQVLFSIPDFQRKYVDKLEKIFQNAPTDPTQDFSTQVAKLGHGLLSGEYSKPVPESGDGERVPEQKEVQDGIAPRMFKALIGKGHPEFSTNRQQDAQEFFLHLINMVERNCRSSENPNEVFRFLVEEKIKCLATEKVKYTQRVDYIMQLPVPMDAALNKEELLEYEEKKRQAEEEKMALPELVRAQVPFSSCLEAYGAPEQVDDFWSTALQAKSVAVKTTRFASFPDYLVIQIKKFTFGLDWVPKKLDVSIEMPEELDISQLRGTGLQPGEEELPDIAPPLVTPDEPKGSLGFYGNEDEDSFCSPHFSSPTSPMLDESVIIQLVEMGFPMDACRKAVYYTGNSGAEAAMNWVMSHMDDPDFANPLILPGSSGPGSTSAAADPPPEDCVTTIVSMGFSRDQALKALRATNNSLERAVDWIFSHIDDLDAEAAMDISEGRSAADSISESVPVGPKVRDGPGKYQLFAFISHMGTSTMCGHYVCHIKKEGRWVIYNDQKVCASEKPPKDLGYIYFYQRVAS
Method in brief: as §1

USP54 = USP54 (UniProt Q70EL1)
Method in brief: as §1

USP7 = USP7 (UniProt Q93009)
Chain of USP7 (Q93009 whole entry, looked up): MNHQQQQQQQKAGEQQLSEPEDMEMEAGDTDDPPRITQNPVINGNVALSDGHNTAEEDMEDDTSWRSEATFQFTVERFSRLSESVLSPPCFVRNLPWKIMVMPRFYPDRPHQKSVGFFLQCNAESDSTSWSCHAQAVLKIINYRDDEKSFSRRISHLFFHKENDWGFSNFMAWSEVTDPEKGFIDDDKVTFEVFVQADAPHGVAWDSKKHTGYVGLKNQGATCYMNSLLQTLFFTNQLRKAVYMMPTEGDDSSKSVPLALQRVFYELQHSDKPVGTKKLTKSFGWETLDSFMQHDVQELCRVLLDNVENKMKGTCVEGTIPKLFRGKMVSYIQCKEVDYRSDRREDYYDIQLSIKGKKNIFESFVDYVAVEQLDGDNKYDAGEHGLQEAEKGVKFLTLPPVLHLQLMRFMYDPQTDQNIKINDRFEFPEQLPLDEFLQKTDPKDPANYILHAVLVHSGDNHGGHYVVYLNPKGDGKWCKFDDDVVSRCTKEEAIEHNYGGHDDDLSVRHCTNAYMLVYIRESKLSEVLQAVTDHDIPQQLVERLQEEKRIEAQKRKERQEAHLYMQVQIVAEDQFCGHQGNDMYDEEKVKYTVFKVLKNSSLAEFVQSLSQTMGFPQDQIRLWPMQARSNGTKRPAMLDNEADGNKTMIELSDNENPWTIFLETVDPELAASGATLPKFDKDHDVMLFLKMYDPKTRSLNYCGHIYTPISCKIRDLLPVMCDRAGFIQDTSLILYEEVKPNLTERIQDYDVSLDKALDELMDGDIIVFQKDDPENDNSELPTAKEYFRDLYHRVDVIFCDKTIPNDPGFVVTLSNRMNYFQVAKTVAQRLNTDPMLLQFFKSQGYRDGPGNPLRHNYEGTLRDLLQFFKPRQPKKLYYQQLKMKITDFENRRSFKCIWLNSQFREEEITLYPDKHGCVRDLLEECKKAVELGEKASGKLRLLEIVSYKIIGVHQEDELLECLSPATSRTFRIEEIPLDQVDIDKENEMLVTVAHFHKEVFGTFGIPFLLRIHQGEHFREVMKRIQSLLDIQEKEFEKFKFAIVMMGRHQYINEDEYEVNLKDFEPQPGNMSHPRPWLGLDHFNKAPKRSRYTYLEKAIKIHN
Method in brief: as §1

USP8 = molecular target: T5, USP8 (UniProt P40818)
T5 sequence (whole entry): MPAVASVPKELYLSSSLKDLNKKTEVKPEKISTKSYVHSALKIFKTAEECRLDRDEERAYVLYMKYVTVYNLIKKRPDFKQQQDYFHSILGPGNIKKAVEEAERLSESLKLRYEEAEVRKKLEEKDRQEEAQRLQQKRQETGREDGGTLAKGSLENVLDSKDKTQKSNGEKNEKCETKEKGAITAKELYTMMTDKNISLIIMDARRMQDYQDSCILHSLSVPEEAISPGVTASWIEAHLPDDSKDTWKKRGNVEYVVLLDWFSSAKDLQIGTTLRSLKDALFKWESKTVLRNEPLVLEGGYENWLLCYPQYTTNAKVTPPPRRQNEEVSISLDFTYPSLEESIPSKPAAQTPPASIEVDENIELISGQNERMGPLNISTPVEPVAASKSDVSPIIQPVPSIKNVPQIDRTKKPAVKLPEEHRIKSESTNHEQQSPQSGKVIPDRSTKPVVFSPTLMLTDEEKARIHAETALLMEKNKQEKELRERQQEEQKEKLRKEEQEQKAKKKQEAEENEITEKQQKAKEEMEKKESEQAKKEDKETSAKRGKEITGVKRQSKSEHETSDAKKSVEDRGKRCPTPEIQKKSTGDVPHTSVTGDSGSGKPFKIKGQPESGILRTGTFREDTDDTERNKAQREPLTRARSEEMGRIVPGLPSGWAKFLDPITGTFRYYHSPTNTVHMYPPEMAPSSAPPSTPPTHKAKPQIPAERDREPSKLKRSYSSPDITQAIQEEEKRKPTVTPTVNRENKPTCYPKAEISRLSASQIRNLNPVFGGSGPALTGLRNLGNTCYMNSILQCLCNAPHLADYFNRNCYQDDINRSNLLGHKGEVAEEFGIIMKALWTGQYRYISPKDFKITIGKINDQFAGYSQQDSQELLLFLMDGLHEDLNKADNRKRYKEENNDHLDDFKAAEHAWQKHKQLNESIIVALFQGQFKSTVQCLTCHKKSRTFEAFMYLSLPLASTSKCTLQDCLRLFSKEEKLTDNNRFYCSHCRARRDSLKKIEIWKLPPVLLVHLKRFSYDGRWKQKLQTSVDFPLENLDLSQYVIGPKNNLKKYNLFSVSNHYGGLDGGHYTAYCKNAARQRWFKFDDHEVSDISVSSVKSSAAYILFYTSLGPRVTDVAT
Method in brief: as §1

USP9X = USP9X (UniProt Q93008)
Chain of USP9X (Q93008 whole entry): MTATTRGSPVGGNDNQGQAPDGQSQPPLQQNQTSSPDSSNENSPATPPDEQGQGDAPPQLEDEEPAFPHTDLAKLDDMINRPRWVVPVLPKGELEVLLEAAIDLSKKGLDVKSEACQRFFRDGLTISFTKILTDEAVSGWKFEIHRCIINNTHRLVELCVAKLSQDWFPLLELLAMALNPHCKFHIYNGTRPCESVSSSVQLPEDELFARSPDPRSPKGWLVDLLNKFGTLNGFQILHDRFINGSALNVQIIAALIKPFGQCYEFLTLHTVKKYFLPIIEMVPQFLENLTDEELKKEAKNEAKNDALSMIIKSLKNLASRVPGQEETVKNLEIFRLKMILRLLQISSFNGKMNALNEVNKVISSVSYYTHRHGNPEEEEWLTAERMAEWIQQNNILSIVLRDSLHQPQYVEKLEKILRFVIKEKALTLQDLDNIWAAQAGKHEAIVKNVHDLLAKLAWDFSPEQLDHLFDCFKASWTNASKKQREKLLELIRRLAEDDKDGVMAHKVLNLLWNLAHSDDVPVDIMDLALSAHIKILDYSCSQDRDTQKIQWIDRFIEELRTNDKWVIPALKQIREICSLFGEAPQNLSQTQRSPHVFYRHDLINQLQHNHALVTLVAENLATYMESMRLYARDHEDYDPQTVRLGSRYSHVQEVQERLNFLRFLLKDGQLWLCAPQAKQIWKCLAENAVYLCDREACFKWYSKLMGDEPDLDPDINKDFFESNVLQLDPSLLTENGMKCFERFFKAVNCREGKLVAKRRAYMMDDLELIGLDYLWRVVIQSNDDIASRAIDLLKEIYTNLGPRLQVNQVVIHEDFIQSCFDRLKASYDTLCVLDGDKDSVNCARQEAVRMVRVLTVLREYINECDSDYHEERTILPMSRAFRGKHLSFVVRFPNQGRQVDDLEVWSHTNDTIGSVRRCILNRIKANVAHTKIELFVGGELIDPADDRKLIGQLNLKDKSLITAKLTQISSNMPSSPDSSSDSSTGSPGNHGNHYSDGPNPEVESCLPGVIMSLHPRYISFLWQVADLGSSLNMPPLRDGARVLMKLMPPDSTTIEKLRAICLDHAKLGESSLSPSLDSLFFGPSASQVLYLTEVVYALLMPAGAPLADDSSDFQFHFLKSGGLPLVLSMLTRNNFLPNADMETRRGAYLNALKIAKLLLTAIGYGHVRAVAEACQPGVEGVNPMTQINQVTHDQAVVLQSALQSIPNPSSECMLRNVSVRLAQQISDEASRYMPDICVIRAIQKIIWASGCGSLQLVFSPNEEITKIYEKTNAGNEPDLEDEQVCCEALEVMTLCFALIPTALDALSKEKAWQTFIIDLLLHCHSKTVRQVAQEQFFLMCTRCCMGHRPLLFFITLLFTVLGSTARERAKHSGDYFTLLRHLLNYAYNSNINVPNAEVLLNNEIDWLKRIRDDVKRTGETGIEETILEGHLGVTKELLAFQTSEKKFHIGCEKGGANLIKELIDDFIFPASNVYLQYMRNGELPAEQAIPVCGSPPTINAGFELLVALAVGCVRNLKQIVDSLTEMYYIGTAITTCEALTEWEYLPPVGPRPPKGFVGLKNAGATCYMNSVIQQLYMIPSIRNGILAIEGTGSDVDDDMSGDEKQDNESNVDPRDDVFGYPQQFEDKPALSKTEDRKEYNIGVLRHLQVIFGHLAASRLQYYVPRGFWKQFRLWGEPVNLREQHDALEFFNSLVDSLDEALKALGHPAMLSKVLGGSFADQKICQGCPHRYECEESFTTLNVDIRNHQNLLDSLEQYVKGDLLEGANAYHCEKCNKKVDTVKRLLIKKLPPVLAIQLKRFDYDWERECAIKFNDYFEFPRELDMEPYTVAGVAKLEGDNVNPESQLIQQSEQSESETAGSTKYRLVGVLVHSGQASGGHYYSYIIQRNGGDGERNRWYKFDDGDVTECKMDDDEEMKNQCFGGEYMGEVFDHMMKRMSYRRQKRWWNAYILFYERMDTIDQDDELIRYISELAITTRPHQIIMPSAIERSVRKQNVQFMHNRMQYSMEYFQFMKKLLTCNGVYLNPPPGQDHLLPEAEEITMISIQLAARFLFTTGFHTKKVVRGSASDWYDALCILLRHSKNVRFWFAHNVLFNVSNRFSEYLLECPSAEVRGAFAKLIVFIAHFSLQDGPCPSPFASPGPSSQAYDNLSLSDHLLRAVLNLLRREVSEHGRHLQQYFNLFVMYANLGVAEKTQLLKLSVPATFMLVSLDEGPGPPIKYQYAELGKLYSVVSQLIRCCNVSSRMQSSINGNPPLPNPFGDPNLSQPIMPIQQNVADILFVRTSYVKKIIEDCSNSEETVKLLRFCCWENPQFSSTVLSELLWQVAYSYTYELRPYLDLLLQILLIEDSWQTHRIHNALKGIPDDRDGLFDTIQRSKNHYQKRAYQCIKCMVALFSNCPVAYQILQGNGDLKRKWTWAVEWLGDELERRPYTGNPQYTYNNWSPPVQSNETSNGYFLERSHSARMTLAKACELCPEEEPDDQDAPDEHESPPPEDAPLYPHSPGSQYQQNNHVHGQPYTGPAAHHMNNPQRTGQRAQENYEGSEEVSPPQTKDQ
Method in brief: as §1

UniProt O00487 = molecular target: UniProt O00487
Chain of UniProt O00487 (O00487 whole entry): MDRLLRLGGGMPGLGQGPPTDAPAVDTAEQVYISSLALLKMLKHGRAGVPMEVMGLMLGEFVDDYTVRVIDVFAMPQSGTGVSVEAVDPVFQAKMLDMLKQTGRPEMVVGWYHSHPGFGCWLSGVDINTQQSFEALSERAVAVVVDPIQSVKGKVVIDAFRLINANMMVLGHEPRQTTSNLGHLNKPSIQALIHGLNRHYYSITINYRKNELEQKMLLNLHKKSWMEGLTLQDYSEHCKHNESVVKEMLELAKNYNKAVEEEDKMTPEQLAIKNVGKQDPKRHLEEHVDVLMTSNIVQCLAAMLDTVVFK
Method in brief: as §1

Measured: log2 ratio of Biotin-Ahx-Ub-VS probe labelling

O=C(CCl)N1CCC[C@@H]1c1ccon1
inactive: USP42 0.00575 | USP46 -0.0791 | USP47 -0.264 | USP48 -0.779 | USP5 -0.0234 | USP54 0.591 | USP7 -0.78 | USP8 -0.331 | USP9X -0.32 | UniProt O00487 -0.227
